# Records with an inconclusive call do not appear. Entries that show only a call come without a potency. Calls of active or inactive are those of the source. Unless noted, the call rests on the fitted dose curve; in most records, active means well fitted curve in the direction sought with a large enough effect; inconclusive means small, poorly fitted or top-dose-only effect, or another doubt; inactive means no such curve, though single readings can be large; an effect the other way counts as inactive or inconclusive. Where a SMILES comes first, the peptide text is derived from it. Bridges are numbered along the chain shown (N, C = ends). [ ]: non-standard residue; d: D form. hArg = N=C(N)NCCCC[C@H](N)C(=O)O; Mpa = O=C(O)CCS
# What was measured:
# [1] = A High-Content qHTS Against Drug Library for the Identification of Small Molecules that Inhibit DYT1 Early Onset Primary Dystonia-Associated Cell Pathology (AID 1645839; calls by dose curve; further: potency means the concentration at half of the fitted maximal effect)
# Procedure, shortened: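 Flp-In T-REx 293 cells with tetracycline-inducible EGFP-delE hTOR1A (WT EGFP-hTOR1A as reference), 800 cells/well; compound added with tetracycline, 48 h at 37 C. Fixed, permeabilized cells imaged; %pathology (punctate TorsinA) primary, cell count counterscreen.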
# [2] = biological target: Cytochrome P450 2D6 (Homo sapiens) (UniProt P10635); assay: Cytochrome P450 family 2 subfamily D member 6 (CYP2D6) small molecule antagonists: luciferase biochemical (cell-free) qHTS assay (AID 1645840; active means well fitted curve in the direction sought with a large enough effect in the repeat runs; an effect the other way counts as inactive or inconclusive; further: nearly all actives have a fitted effect of over 55% in size; further: potency means the concentration at half of the fitted maximal effect)
# Procedure, shortened: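 P450-Glo luminescent screen: recombinant CYP2D6 enzyme–proluciferin substrate mix preincubated with compound 10 min at room temperature, then NADPH regeneration added for 1 h at room temperature. Detection reagent added for 20 min; luciferin light read as relative luminescence units.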
# [3] = Primary qHTS for inhibitors of nuclear receptor binding SET domain protein 2 (NSD2) in an isogenic RCH-ACV NSD2 p.E1099K mutant (9B) (AID 1645876); further: nearly all actives have a fitted effect of over 70% in size
# [4] = Primary qHTS for inhibitors of nuclear receptor binding SET domain protein 2 (NSD2) in an RCH-ACV wild type WT cells (2C) (AID 1645877); further: nearly all actives have a fitted effect of over 70% in size
# [5] = biological target: Cytochrome P450 2C9 (Homo sapiens) (UniProt P11712); assay: Cytochrome P450 family 2 subfamily C member 9 (CYP2C9) small molecule antagonists: luciferase biochemical (cell-free) qHTS assay (AID 1645842; active means well fitted curve in the direction sought with a large enough effect in the repeat runs; an effect the other way counts as inactive or inconclusive; further: series mostly up to about 57 µM; nearly all actives have a fitted effect of over 55% in size)
# Procedure, shortened: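 Luminescence, after 20 min with luciferin detection reagent, reflected CYP2C9 turnover during a 1 h NADPH-driven reaction at 37C. Enzyme-substrate mix contained 0.4% bovine serum albumin and was preincubated with compound 10 min at room temperature.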
# [6] = biological target: Glutathione peroxidase 1 (Homo sapiens) (UniProt P07203); assay: Primary qHTS Assay for Inhibitors of Recombinant Selenoprotein Glutathione Peroxidase 1 (GPX1) (AID 1845191); further: nearly all actives have a fitted effect of over 65% in size
# Procedure, shortened: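 GR-coupled assay: compounds preincubated 30 min at room temperature with GPX1, then reaction started with CHP; final 10 nM GPX1, 1 mM GSH, 0.5 mM CHP, 0.5 mM NADPH, 100 nM GR, 0.01% BSA, pH 7.5 Tris buffer. NADPH fluorescence (340/450 nm) read at 0 and 15 min.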
# [7] = biological target: N-terminal Xaa-Pro-Lys N-methyltransferase 1 (Homo sapiens) (UniProt Q9BV86); assay: Confirmatory qHTS for Inhibitors of N-terminal methyltransferase 1 (NTMT1): MTaseGlo Assay (AID 1645874); further: potency means the concentration at half of the fitted maximal effect; nearly all actives have a fitted effect of over 65% in size
# Procedure, shortened: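 Luminescent MTase-Glo read-out of SAH. 125 nM NTMT1, 100 uM SAM, 1 uM SPKRIA substrate, 30 min RT reaction after 15 min compound preincubation. Normalized to no-enzyme and DMSO controls; Hill fit.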
# Sequence of Glutathione peroxidase 1 (Homo sapiens) (P07203 whole entry, looked up): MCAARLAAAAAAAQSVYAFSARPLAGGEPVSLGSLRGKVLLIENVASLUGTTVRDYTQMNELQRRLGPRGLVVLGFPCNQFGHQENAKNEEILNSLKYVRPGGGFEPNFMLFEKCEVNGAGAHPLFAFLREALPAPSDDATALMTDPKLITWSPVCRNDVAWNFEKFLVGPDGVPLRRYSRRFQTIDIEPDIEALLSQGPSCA
# Sequence of Cytochrome P450 2D6 (Homo sapiens) (P10635 whole entry, looked up): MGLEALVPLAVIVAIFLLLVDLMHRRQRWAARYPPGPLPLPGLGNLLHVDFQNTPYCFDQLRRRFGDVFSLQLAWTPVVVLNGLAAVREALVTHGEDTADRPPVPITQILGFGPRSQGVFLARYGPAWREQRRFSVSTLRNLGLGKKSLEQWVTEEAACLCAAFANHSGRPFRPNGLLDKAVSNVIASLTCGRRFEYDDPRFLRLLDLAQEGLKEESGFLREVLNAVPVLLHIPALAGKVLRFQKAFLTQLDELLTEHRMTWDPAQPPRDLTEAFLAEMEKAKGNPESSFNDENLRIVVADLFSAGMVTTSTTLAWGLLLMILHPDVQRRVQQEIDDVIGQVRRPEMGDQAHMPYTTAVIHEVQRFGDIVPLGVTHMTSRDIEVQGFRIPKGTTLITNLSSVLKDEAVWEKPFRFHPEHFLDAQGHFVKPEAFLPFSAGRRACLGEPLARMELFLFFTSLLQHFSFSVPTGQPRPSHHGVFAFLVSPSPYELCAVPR
# Sequence of Cytochrome P450 2C9 (Homo sapiens) (P11712 whole entry, looked up): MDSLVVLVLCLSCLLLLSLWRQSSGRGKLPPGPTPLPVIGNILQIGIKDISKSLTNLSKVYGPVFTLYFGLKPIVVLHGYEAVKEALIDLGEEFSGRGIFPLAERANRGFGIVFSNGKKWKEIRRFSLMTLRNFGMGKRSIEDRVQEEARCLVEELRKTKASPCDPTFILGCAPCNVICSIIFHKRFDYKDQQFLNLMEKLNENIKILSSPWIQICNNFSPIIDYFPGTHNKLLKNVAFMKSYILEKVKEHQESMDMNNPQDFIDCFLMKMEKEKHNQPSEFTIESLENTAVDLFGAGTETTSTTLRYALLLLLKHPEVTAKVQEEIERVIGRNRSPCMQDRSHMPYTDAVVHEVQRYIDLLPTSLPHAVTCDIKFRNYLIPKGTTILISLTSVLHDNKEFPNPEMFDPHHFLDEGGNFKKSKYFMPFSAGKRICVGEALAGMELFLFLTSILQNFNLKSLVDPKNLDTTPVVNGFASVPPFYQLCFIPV
# Sequence of N-terminal Xaa-Pro-Lys N-methyltransferase 1 (Homo sapiens) (Q9BV86 whole entry, looked up): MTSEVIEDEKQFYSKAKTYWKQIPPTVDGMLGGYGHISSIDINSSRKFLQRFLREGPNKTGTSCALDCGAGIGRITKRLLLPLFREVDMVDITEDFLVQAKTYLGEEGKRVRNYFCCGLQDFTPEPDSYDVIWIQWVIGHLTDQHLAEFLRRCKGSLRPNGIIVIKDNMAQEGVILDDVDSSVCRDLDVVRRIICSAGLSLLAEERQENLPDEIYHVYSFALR
Structure (SMILES),Potency [1],Potency [2],Potency [3],Potency [4],Potency [5],Potency [6],Potency [7]
CCc1nnc(NS(=O)(=O)c2ccc(N)cc2)s1,inactive,inactive,inactive,inactive,–,–,–
Cn1cc(C(=O)[C@@H]2CCc3nc[nH]c3C2)c2ccccc21,inactive,12.3 µM (active),–,–,inactive,inactive,–
CC(=O)Nc1ccc(C(=O)O)cc1,inactive,inactive,inactive,inactive,inactive,inactive,–
CCc1cccc(CC)c1NC(=O)CN(CC(=O)O)CC(=O)O,inactive,inactive,inactive,inactive,inactive,inactive,–
COc1nccnc1NS(=O)(=O)c1ccc(N)cc1,inactive,inactive,inactive,inactive,inactive,inactive,–
CN(C/C=C/C#CC(C)(C)C)Cc1cccc2ccccc12,inactive,0.0347 µM (active),inactive,inactive,–,inactive,–
CCCCCCCCCCCCCCCCC(C(=O)O)C(O)(CC(=O)O)C(=O)O (stereo not given),7.94 µM (active),–,–,–,inactive,–,17 µM (active)
O=C(O)/C=C/c1ccc(Cn2ccnc2)cc1,inactive,inactive,inactive,inactive,–,inactive,–
NCC1CCC(C(=O)Oc2ccc(CCC(=O)O)cc2)CC1 (stereo not given),inactive,inactive,inactive,inactive,inactive,inactive,–
Cc1c(NC(C)C)c(=O)n(-c2ccccc2)n1C,inactive,–,inactive,inactive,inactive,–,–
NC(=O)[C@@H]1CSSCCC(=O)N[C@@H](CCCCN=C(N)N)C(=O)NCC(=O)N[C@@H](CC(=O)O)C(=O)N[C@@H](Cc2c[nH]c3ccccc23)C(=O)N2CCC[C@H]2C(=O)N1 ([Mpa][hArg]GDWPC-NH2; disulfide 1-7),inactive,inactive,–,–,inactive,inactive,–
FC(F)(F)C(Cl)Br (stereo not given),inactive,inactive,inactive,inactive,inactive,inactive,–
OCCN1C[C@H](O)[C@@H](O)[C@H](O)[C@H]1CO,inactive,inactive,inactive,inactive,inactive,inactive,–
O=C(NCC(O)CO)c1c(I)c(C(=O)NCC(O)CO)c(I)c(N(CCO)C(=O)CO)c1I (stereo not given),inactive,inactive,inactive,–,inactive,inactive,–
